Measurements from PubChem BioAssay (NCI).
“And” between values parts separate entries of the source, which are not always exact repeats. Equal values may be shown once. About 83,000 compounds went through this panel and 20% of them were active in at least one assay; those are over-represented in the sample as a whole.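 Assay: single dose, 48 h. Readout: percent growth (0 = no net growth; negative = cell death). Active: <10.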 The source made the active and inactive calls.

Tested on: OVCAR-4 ovarian
Assay: NCI-60 one-dose screen, 48 h (100 = growth as untreated, 0 = no growth, -100 = all killed)
Settings: 10 µM
Method: Growth inhibition of the OVCAR-4 human tumor cell line is measured as a screen for anti-cancer activity. Cells are grown in 96 well plates and exposed to the test compound for 48 hours. Compounds are tested at a single concentration, which is 10^-5 M for most compounds. The reported endpoint is percent growth (GI% or GIPRCNT), where numbers from 0 - 100% represent growth inhibition, and numbers from -100% - 0 represent cell death. For example, a value of 40 represents 60% growth inhibition. A value of 0 means no net growth occurred over the course of the experiment. A value of -40 indicates 40% of cells at the beginning of the experiment died by the end of the experiment. A value of -100 means all cells are dead at the end of the experiment.
NCI-60 Human Tumor Cell Lines Screen was performed using the standard one-dose NCI protocol, which is described in more detail at https://dtp.cancer.gov/discovery_development/nci-60/default.htm.
Compounds with GIPRCNT values below 10 were considered active. Activity score was based on GIPRCNT using the following formula: […]
Score is 0 for GIPRCNT values of 100 or above, 50 for GIPRCNT values of 0, and 100 for GIPRCNT values of -100.

Row | Compound | growth
1 | C=C1C(=O)O[C@@H]2C[C@@H](C)[C@@H]3C=CC(=O)[C@@]3(C)[C@@H](O)[C@H]12 | -36.6% (active)
2 | O=C(CCl)Nc1ccc(Cl)cc1 | 17.6% (inactive)
3 | C[C@]12CC[C@H]3[C@@H](CCC4=CC(=O)CC[C@@H]43)[C@@H]1CC[C@@H]2OC(=O)N(CCCl)N=O | 84.8% (inactive)
4 | O=C1C(=O)c2ccccc2-c2ccccc21 | -100% (active)
5 | CC(=O)[O][Hg][c]1c(C)c(C)cc(C)c1C | -93.2% (active)
6 | CS(=N)(=O)CCC(N)C(=O)O (stereo not given) | 104% (inactive)
7 | C/C1=C\[C@H](C)C[C@H](C)OC(=O)C[C@H](c2ccc(O)cc2)NC(=O)[C@@H](Cc2c(Br)[nH]c3ccccc23)N(C)C(=O)[C@H](C)NC(=O)[C@@H](C)C1 | -54.6% (active)
8 | CCOP(=O)(OCC)/C(C#N)=C/c1ccc(Br)cc1 | 98.4% (inactive)
9 | CC[C@@H](C)[C@@H]1NC(=O)C(NC(=O)C(CC(C)C)N(C)C(=O)C2CCCN2C(=O)C(C)O)C(C)OC(=O)C(Cc2ccc(OC)cc2)N(C)C(=O)C2CCCN2C(=O)C(CC(C)C)NC(=O)C(C)C(=O)C(C(C)C)OC(=O)C[C@H]1O (stereo not given in full) | -30.8% (active)
10 | Cn1c(O)c(N=O)c(=O)n(C)c1=O | 116% (inactive) and 111% (inactive)
11 | O=S(=O)(F)c1ccc(Cl)cc1 | 115% (inactive)
12 | Cc1cc(C)c(C[N+](C)(C)C)c(C)c1C | 8.09% (active)
13 | Oc1ccccc1-c1ccccc1 | 108% (inactive) and 104% (inactive)
14 | O=[N+]([O-])/C=C/c1ccc(Cl)cc1[N+](=O)[O-] | 10% (active)
15 | COc1ccccc1[As]=[As]c1ccccc1OC (stereo not given) | -85.1% (active)
16 | C#CC1(O)CCC(C(C)(C)C)CC1 (stereo not given) | 116% (inactive)
17 | COc1cc(/C=C(/C)[N+](=O)[O-])ccc1O | 50.6% (inactive)
18 | COC12C(COC(N)=O)C3=C(C(=O)C(C)=C(N)C3=O)N1CC1C2N1C (stereo not given) | 70.5% (inactive)
19 | O=[N+]([O-])/C=C/c1ccc([N+](=O)[O-])cc1 | 85.6% (inactive) and 86.6% (inactive)
20 | COc1cc(/C=C\[N+](=O)[O-])ccc1O | 92.6% (inactive) and 113% (inactive)

Row | Compound | growth
21 | CC/C(=C/c1ccc(OC)cc1)[N+](=O)[O-] | 62% (inactive)
22 | O=[P+](O)c1ccccc1 | 114% (inactive)
23 | [Cl][Hg][c]1ccc2ccccc2c1 | -89.7% (active)
24 | Oc1c(I)cc(I)cc1I | 104% (inactive)
25 | S=C=NCCc1ccccc1 | 69.5% (inactive)
26 | N#CCc1ccccc1 | 94.6% (inactive)
27 | O=[N+]([O-])c1ccc(N(CCO)CCO)c2c1no[n+]2[O-] | -25.8% (active)
28 | O=[N+]([O-])/C=C\c1ccc2c(c1)OCO2 | 76.9% (inactive)
29 | CN(C)CC1(N)C(=O)NC(=O)NC1=O | 103% (inactive)
30 | CC1CCC2(OC1)OC1C(O)C3C4CCC5CC(OC6OC(CO)C(OC7OC(CO)C(O)C(OC8OCC(O)C(O)C8O)C7OC7OC(CO)C(O)C(OC8OC(CO)C(O)C(O)C8O)C7O)C(O)C6O)C(O)CC5(C)C4CCC3(C)C1C2C (stereo not given) | -66.7% (active)
31 | ClCc1ccc2ccccc2n1 | 101% (inactive)
32 | C[CH2][Hg][S]c1ccccc1C(=O)O | -36.6% (active)
33 | O=C(O)c1cc(Cc2ccc(O)c(C(=O)O)c2)ccc1O (tested in a mixture with another compound) | 66.9% (inactive)
34 | COc1cc2c(c(OC)c1OC)-c1ccc(O)c(=O)cc1[C@@H](NC(C)=O)CC2 | 46.5% (inactive)
35 | NC(Cc1ccccc1)c1ccccc1 (stereo not given) | 103% (inactive) and 112% (inactive)
36 | O=C(CBr)Nc1ccccc1 | 92.5% (inactive)
37 | CC12OOC(c3ccccc31)c1c2ccc2ccccc12 (stereo not given) | -57.7% (active)
38 | [O-][n+]1ccccc1S | 36.2% (inactive)
39 | C[C@@H]1C[C@@H]([C@H](O)CC2CC(=O)NC(=O)C2)C(=O)[C@@H](C)C1 | 12.8% (inactive)
40 | COc1ccc(/C=C(\C)[N+](=O)[O-])cc1OC | 17.2% (inactive)
